HSF-1 act: increases HSF-1 driven luciferase reporter signal. NIH3T3-HGL HSF-1 luciferase reporter, MG132, 8 h; 100% = twice DMSO control signal. activation, % at 9 µM. 300,000 tested, 1.7% active. AID 504408;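 active means mean replicate activation of at least 50% with a set share of replicates each reaching 50%; inconclusive means only one of those two conditions met; inactive means mean below 50% and too few replicates reaching it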;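 further: 0% = median of the neutral control wells and 100% = twice that signal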
TLR9-MyD88 block: blocks human TLR9 binding to MyD88 | 340,000 tested, 0.21% active | CHO BLA complementation TLR9-MyD88, CCF4 FRET ratio | inhibition, % at 4.98 µM | AID 504734;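 active means inhibition above the mean over all tested compounds plus 3 SD, cut at about 21% in these data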;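 further: 0% = DMSO only wells and 100% = clavulanate BLA inhibitor control wells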
NOD2-RIPK2 inh: blocks binding of human NOD2 to RIPK2; CHO BLA complementation NOD2-RIPK2, CCF4 ratio; 360,000 tested, 0.38% active; inhibition, % at 4.98 µM; O43353; in the data active means inhibition above about 21%;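 further: 0% = vehicle only and 100% = reference blocker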
TLR4-MyD88 BLA: inhibitors of human TLR4-MyD88 binding. O00206+Q99836. HeLa CL3-4 TLR4/MyD88 BLA complementation, FRET ratio. inhibition, % at 8.4 µM. 200,000 tested, 0.18% active. AID 861; in the data active means inhibition above about 25%;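 further: 0% = vehicle and 100% = reference inhibitor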
HSF1 inh: HSF1 inhibition | activity change, negative = inhibition, % at 7.5 µM (by protocol) | 300,000 tested, 0.77% active | NIH3T3-HGL HSE-luciferase, MG132-induced, luminescence 8 h; stronger effect = lower value;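 active means more than half of replicate wells show activity change below -50%, luminescence cut by over half; inconclusive means some wells, but at most half, below -50%; inactive means no replicate well below -50%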;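 further: luciferase reports HSF-1 transcriptional activity via heat shock element; 0% = median of DMSO wells and -100% = zero luminescence signal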
TLR9-MyD88 conf: TLR9-MyD88 interaction inhibition, confirmation; inhibition, % at 4.98 µM; shares compounds with TLR9-MyD88 block; CHO TLR9/MyD88 BLA complementation, CCF4 FRET ratio; 680 tested, 51% active;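 active means mean inhibition across three repeats above about 21% taken from the earlier screen, limit read from the data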;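 further: blue over green emission ratio reports constitutive TLR9 MyD88 association via BLA complementation; 0% = DMSO vehicle wells and 100% = clavulanate BLA inhibitor wells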
Target sequence (Q9NR96 whole entry, looked up): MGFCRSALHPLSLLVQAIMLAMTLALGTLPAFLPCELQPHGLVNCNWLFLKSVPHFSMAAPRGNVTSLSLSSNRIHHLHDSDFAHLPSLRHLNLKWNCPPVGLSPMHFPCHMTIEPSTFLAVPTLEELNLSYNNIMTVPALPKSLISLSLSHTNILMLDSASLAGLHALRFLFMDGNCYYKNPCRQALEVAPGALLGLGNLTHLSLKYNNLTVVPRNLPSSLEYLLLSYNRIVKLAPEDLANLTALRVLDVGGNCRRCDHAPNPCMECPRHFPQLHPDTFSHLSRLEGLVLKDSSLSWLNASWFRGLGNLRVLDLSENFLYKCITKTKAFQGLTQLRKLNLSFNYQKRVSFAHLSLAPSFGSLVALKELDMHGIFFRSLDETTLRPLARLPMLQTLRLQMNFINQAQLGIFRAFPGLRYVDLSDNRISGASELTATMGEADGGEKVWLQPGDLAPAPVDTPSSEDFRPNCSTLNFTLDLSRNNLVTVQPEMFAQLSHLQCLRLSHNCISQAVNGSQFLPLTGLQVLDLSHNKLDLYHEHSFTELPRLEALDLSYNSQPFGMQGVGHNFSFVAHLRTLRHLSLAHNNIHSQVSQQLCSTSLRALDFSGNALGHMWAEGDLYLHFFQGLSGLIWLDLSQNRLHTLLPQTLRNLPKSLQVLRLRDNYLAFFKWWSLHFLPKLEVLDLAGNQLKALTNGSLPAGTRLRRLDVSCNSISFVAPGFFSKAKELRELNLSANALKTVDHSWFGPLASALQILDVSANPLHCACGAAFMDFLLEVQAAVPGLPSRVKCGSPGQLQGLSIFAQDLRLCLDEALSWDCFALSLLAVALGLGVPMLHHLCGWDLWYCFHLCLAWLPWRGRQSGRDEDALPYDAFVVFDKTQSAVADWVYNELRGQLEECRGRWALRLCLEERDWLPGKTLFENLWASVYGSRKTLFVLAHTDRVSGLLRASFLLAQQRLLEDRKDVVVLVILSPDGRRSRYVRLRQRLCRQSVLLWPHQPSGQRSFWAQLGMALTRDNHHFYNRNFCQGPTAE
BLA counter-1: non-selective beta-lactamase inhibitors in TLR9-MyD88 counter-screen | shares compounds with TLR9-MyD88 block | CHO-BLA cells, CCF4 FRET ratio, BLA reporter | inhibition, % at 4.98 µM | 680 tested, 7% active;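 active means mean inhibition above a 50% cutoff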;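 further: counterscreen of TLR9-MyD88 hits on CMV-driven BLA in CHO-K1 cells; 0% = DMSO alone and 100% = clavulanate blocking BLA; higher means less blue over green ratio so more BLA blockade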
TLR9 CHO cytotox: CHO cell toxicity counter-screen for TLR9-MyD88 inhibitors; TLR9-MyD88 CHO cells cytotoxicity, luminescence; 680 tested, 39% active; shares compounds with TLR9-MyD88 block; AID 588336; inhibition, % at 4.98 µM; in the data active means inhibition above about 11%
NOD2 RIPK2 conf: NOD2-RIPK2 interaction inhibition confirmed | shares compounds with NOD2-RIPK2 inh | CHO cells, NOD2-RIPK2 BLA complementation, CCF4 FRET | inhibition, % at 4.98 µM | 1,200 tested, 70% active | AID 624370;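 active means mean inhibition across replicates above a set limit taken from the earlier primary screen, cut at about 21% in these data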;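 further: 0% = DMSO-only wells and the high end = clavulanate BLA-blocked wells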
BLA counter-2: hits BLA reporter in NOD2-RIPK2 inhibitor counterscreen; shares compounds with NOD2-RIPK2 inh; CHO BLA reporter, CCF4 FRET ratio; inhibition, % at 4.98 µM; 1,200 tested, 57% active; AID 624371;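 active means mean inhibition above the low-control mean inhibition plus three low-control SD, cut at about 11% in these data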;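 further: 0% = DMSO only wells and 100% = clavulanate high control wells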
* hit, by the source's call; ? = inconclusive; / = no result given. In the library only some 2.4% were active in any assay of this set; here they are far more common.

SMILES	HSF-1 act	TLR9-MyD88 block	NOD2-RIPK2 inh	TLR4-MyD88 BLA	HSF1 inh	TLR9-MyD88 conf	BLA counter-1	TLR9 CHO cytotox	NOD2 RIPK2 conf	BLA counter-2
CC1CCCCN1CCNC(=O)CN1C(=O)CSc2ccc(S(=O)(=O)N3CCCCC3)cc21 (centres undefined)	-22	-13	1	/	-11	/	/	/	/	/
COc1cc(/C=C/C(=O)/C=C(O)/C=C/c2ccc(O)c(OC)c2)ccc1O	/	28*	54*	/	/	30*	28	6	55*	57*
O=C1CSc2ccc(S(=O)(=O)N3CCN(c4ccccc4F)CC3)cc2N1	1	6	-4	/	-1	/	/	/	/	/
CN(c1ccccc1)S(=O)(=O)c1ccc(NC(=O)c2nc(S(C)(=O)=O)ncc2Cl)cc1	21	58*	100*	/	8	52*	33	103*	93*	51*
Cc1ccc(CNC(=O)c2cccc3c2C(=O)c2ccc(N4CCCCC4)cc2S3(=O)=O)cc1	/	25*	27*	/	/	12	13	0	31*	33*
CCN(CC)c1ccc(C(=C2C=CC(=[N+](CC)CC)C=C2)c2ccccc2)cc1	95*	53*	41*	/	95*	83*	18	101*	32*	22*
O=S(=O)(Nc1ccc(C(O)(C(F)(F)F)C(F)(F)F)cc1)c1ccc(Cl)c2nonc12	/	/	29*	/	/	/	/	/	32*	4
O=c1c(OCc2ccccc2)cccn1Cc1ccccc1	/	1	2	/	/	/	/	/	/	/
O=c1c(Cl)c(Cl)cnn1Cc1nnc(-c2ccccc2Br)o1	-73	21*	27*	11	?	29*	14	101*	46*	11*
COc1cccc(CN2C(=O)C(C)N(C(=O)c3ccccc3)c3ccccc32)c1 (centres undefined)	4	2	-1	/	-3	/	/	/	/	/
O=[N+]([O-])c1c(Nc2ccccc2O)cc(Cl)c2nonc12	207*	33*	83*	/	150	56*	-6	100*	97*	-8
CCCc1cc(=O)[nH]c(SCC(=O)N2CCc3ccccc3C2)n1	/	-6	-2	/	/	/	/	/	/	/
Cc1ccc(/C=C2\Oc3c(ccc(O)c3CN3CCN(CCO)CC3)C2=O)cc1	16	22*	28*	17	7	10	8	-1	24*	28*
CC(=NNc1nc2ccccc2o1)c1ncccn1	/	26*	27*	/	/	20	10	99*	34*	30*
Cc1ccc(C)c(-n2sc3ccc(F)cc3c2=O)c1	/	31*	26*	/	/	7	2	43*	33*	15*
COc1ccc(NC(=O)c2ccco2)c(NC(=O)c2ccc([N+](=O)[O-])cc2)c1	-2	-3	-1	/	1	/	/	/	/	/
CCOC(=O)c1ccc(CNC(=O)C2CCC(=O)N(Cc3cccc(OC)c3)C2)o1 (centres undefined)	-5	-7	0	/	-3	/	/	/	/	/
Cc1ccccc1Nc1cccc2nonc12	-2	46*	41*	23	-1	22*	28	-2	53*	57*
O=C1CC(c2ccc(O)cc2)Oc2cc(O)cc(O)c21 (centres undefined)	9	-2	-5	2	-2	/	/	/	/	/
CC(=O)Nc1ccc(S(=O)(=O)N(C)CC(=O)NNc2c(F)c(F)cc(F)c2F)cc1	/	6	3	/	/	/	/	/	/	/
NS(=O)(=O)c1cccc(NC(=O)CSc2nnc(C3CC3)n2-c2ccccc2)c1	/	-1	0	/	/	/	/	/	/	/
O=C(NCc1ccccc1C(F)(F)F)c1cccc2c1C(=O)c1ccc(N3CCC(N4CCCCC4)CC3)cc1S2(=O)=O	/	30*	68*	/	/	30*	41	5	73*	70*

Screens as filed in PubChem BioAssay.
